Experiments:
Assay in all cases: DAPPL (digital affinity profiling via proximity ligation, sequencing); 10 mM Tris-HCl pH 7.5, 50 mM NaCl, 1 mM DTT, 4% glycerol, room temperature, 30 min; GST-TFs on glutathione beads, 16-mer random dsDNA library, 0.1% formaldehyde crosslink after washing; high values mean tight binding
[1] = target: T1, FEV (Homo sapiens, UniProt Q99581 1-238); details: protein: recombinant; tags: N-terminal GST; dsDNA, one strand shown
T1 sequence: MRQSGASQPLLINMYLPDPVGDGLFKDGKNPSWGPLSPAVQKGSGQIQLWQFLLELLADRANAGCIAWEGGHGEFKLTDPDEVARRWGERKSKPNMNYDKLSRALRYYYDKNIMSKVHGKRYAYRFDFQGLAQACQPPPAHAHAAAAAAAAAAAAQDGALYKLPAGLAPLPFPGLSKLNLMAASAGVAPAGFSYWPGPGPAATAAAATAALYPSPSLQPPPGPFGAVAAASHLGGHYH
In short: (§1)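 A tag-only sample was pooled with DNA-barcoded human transcription factors that had been expressed in yeast as GST fusions and captured on glutathione beads. The pools were incubated for 30 min at room temperature with 200 nmole of a random double-stranded 16-mer DNA library in Tris/NaCl/DTT/glycerol buffer, then washed, crosslinked with 0.1% formaldehyde, proximity-ligated (BsaI/T4 ligase, 1 h, 37 °C), PCR-amplified and sequenced on an Illumina NextSeq500. Binding signal is each hexamer's read frequency for a factor divided by its frequency for the tag-only sample.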

[2] = target: ETV5 (Homo sapiens, UniProt P41161 1-510); details: protein: recombinant; tags: N-terminal GST; dsDNA, one strand shown
In short: as §1

[3] = target: HSF1 (Homo sapiens, UniProt Q00613 1-529); details: protein: recombinant; tags: N-terminal GST; chain copies: 3; dsDNA, one strand shown
In short: as §1

[4] = target: T2, SPIC (Homo sapiens, UniProt Q8N5J4 1-248); details: protein: recombinant; tags: N-terminal GST; dsDNA, one strand shown
T2 sequence: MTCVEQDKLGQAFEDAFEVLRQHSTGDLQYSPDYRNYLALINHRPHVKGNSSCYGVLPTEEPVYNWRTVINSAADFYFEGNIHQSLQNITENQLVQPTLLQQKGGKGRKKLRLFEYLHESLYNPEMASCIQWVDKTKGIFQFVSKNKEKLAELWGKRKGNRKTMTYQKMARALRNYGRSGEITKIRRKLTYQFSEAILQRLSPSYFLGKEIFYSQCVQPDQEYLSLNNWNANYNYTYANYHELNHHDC
In short: as §1

[5] = target: ELF4 (Homo sapiens, UniProt Q99607 1-663); details: protein: recombinant; tags: N-terminal GST; dsDNA, one strand shown
In short: as §1

[6] = target: T3, ELK4 (Homo sapiens, UniProt P28324-2 1-405); details: protein: recombinant; tags: N-terminal GST; dsDNA, one strand shown
T3 sequence: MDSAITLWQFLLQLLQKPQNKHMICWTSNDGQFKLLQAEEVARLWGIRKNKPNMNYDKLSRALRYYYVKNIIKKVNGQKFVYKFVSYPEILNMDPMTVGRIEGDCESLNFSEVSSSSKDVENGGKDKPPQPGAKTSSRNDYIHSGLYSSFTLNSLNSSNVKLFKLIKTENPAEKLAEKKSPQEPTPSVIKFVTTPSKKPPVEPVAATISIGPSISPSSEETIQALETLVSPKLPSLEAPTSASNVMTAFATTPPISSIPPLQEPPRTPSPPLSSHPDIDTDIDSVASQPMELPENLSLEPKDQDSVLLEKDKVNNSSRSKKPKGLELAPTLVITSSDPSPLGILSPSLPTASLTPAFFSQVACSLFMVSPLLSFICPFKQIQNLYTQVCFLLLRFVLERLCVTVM
In short: as §1

[7] = target: T4, ETV2 (Homo sapiens, UniProt O00321 1-342); details: protein: recombinant; tags: N-terminal GST; dsDNA, one strand shown
T4 sequence: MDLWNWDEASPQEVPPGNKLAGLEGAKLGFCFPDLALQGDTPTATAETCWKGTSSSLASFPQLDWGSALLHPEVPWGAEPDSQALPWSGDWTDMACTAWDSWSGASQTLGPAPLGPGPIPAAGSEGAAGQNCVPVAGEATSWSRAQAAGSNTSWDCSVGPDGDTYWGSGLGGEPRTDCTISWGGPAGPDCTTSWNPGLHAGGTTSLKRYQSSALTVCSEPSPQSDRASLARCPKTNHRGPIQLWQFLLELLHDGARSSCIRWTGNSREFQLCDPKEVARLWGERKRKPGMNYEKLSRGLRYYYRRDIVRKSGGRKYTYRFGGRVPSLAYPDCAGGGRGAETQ
In short: as §1

[8] = target: T5, ELF3 (Homo sapiens, UniProt P78545 1-371); details: protein: recombinant; tags: N-terminal GST; dsDNA, one strand shown
T5 sequence: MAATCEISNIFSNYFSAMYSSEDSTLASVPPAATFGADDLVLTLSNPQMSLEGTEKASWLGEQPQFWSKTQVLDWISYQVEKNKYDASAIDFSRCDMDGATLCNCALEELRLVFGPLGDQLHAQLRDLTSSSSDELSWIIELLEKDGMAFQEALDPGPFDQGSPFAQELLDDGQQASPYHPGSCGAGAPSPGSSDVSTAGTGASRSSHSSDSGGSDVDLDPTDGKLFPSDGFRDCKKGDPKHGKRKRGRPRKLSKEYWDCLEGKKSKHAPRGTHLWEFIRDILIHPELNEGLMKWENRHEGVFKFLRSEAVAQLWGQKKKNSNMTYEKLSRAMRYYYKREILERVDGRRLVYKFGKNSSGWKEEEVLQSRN
In short: as §1

[9] = target: CRX (Homo sapiens, UniProt O43186 1-299); details: protein: recombinant; tags: N-terminal GST; dsDNA, one strand shown
In short: as §1

[10] = target: ETV1 (Homo sapiens, UniProt P50549 1-477); details: protein: recombinant; tags: N-terminal GST; dsDNA, one strand shown
In short: as §1

[11] = target: T6, ERF (Homo sapiens, UniProt P50548 1-548); details: protein: recombinant; tags: N-terminal GST; dsDNA, one strand shown
T6 sequence: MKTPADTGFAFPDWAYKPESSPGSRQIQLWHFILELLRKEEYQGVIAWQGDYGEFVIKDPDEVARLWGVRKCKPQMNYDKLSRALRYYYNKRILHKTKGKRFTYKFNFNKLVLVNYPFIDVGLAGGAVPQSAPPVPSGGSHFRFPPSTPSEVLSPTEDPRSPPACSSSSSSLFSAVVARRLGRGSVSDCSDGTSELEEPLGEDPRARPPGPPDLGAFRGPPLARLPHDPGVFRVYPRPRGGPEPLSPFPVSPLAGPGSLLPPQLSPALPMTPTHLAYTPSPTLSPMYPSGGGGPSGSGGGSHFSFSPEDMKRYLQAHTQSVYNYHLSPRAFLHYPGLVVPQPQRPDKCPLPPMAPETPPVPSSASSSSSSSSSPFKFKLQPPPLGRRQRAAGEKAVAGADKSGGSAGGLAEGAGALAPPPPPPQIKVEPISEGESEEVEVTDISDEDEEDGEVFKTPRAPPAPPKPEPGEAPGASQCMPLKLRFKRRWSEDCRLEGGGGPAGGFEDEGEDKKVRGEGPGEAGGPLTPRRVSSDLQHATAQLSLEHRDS
In short: as §1

[12] = target: T7, ETV3L (Homo sapiens, UniProt Q6ZN32 1-361); details: protein: recombinant; tags: N-terminal GST; dsDNA, one strand shown
T7 sequence: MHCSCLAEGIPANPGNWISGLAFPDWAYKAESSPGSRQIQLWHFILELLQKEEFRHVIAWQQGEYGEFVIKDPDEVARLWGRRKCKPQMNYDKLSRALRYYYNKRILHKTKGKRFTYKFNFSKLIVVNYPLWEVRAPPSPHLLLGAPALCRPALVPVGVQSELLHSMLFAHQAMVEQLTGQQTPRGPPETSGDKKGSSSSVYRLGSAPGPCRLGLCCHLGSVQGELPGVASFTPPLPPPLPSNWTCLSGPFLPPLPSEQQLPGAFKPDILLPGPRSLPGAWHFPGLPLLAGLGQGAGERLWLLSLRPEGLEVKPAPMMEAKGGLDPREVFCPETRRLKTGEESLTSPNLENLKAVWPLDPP
In short: as §1

[13] = target: T8, ETS2 (Homo sapiens, UniProt P15036 1-469); details: protein: recombinant; tags: N-terminal GST; dsDNA, one strand shown
T8 sequence: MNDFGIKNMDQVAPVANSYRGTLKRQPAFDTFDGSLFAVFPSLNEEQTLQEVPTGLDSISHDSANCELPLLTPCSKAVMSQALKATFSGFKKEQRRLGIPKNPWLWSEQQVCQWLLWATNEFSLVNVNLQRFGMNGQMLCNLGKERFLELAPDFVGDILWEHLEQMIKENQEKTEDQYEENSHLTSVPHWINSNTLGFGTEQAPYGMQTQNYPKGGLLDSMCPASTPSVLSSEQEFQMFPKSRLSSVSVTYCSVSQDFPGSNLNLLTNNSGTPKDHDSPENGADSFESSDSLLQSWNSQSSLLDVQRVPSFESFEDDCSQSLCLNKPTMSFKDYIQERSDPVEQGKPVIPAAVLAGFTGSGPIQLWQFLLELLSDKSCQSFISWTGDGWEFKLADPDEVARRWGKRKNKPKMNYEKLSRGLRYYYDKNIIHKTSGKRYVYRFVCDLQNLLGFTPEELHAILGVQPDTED
In short: as §1

[14] = target: T9, SPDEF (Homo sapiens, UniProt O95238 1-335); details: protein: recombinant; tags: N-terminal GST; dsDNA, one strand shown
T9 sequence: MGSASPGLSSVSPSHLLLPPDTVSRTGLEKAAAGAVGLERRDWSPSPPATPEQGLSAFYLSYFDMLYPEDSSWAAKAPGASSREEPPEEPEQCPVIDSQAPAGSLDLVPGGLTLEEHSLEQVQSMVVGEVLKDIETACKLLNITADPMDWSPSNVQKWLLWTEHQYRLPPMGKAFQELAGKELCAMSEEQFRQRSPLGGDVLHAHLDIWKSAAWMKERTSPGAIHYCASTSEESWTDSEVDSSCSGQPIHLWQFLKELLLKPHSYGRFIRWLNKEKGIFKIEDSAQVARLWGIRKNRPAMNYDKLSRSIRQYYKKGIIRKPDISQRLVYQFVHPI
In short: as §1

[15] = target: T10, ETV7 (Homo sapiens, UniProt Q9Y603 1-341); details: protein: recombinant; tags: N-terminal GST; dsDNA, one strand shown
T10 sequence: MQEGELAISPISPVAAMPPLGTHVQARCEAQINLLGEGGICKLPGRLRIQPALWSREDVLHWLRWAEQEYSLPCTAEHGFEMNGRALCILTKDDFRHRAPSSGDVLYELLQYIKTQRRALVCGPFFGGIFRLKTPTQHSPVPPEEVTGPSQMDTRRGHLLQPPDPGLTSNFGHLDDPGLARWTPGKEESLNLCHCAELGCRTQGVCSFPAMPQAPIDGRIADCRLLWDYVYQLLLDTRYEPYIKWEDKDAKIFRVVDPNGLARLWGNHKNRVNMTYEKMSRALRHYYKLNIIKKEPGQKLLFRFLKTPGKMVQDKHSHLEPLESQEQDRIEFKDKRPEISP
In short: as §1

[16] = target: T11, ELF5 (Homo sapiens, UniProt Q9UKW6-2 1-255); details: protein: recombinant; tags: N-terminal GST; dsDNA, one strand shown
T11 sequence: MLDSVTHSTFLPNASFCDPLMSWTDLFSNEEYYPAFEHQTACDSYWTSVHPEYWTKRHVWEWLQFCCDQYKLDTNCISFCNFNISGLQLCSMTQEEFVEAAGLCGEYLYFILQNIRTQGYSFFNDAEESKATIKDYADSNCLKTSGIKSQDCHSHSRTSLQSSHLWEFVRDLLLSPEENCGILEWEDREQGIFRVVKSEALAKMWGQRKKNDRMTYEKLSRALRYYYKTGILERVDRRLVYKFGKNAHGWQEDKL
In short: as §1

[17] = target: T12, ETV3 (Homo sapiens, UniProt P41162-2 1-143); details: protein: recombinant; tags: N-terminal GST; dsDNA, one strand shown
T12 sequence: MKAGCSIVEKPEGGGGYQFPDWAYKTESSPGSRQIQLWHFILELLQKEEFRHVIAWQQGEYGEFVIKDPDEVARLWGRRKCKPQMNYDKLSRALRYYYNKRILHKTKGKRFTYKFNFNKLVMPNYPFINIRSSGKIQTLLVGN
In short: as §1

[18] = target: ETV6 (Homo sapiens, UniProt P41212 1-452); details: protein: recombinant; tags: N-terminal GST; dsDNA, one strand shown
In short: as §1

Chain of CRX (O43186 whole entry): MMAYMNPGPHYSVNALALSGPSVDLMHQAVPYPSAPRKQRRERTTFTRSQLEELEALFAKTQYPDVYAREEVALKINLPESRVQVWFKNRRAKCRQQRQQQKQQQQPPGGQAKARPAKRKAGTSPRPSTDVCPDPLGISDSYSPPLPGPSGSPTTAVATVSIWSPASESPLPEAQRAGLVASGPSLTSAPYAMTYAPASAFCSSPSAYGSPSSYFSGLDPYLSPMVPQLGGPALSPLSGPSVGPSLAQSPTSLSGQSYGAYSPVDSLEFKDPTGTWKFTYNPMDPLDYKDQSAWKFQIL
Chain of HSF1 (Q00613 whole entry): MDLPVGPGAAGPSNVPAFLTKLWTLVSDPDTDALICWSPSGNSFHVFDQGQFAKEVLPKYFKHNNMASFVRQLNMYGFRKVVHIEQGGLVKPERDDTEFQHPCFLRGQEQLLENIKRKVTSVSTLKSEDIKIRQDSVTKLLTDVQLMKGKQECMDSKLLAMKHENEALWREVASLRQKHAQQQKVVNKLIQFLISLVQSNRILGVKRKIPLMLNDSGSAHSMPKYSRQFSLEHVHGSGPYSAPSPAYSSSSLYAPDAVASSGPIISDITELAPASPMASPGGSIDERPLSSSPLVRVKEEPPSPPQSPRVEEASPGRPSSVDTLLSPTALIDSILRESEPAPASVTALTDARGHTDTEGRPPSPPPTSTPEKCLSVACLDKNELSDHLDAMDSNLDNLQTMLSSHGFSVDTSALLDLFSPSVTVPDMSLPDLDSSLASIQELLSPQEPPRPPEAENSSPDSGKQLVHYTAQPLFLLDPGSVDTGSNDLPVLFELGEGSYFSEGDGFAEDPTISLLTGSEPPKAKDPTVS
Chain of ETV5 (P41161 whole entry): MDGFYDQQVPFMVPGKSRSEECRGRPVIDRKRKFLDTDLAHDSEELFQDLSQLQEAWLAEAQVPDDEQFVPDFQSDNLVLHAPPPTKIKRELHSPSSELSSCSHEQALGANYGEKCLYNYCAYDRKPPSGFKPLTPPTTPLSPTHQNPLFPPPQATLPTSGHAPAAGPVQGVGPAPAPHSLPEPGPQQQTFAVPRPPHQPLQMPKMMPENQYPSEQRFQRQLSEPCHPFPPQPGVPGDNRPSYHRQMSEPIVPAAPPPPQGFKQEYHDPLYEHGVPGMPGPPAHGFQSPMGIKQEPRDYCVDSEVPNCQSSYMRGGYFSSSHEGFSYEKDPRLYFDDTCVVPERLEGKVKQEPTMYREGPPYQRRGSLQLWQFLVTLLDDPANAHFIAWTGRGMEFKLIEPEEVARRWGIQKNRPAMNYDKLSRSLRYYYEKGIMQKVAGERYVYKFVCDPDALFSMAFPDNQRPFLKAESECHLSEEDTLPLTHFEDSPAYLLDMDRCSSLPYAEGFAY
Chain of ETV6 (P41212 whole entry): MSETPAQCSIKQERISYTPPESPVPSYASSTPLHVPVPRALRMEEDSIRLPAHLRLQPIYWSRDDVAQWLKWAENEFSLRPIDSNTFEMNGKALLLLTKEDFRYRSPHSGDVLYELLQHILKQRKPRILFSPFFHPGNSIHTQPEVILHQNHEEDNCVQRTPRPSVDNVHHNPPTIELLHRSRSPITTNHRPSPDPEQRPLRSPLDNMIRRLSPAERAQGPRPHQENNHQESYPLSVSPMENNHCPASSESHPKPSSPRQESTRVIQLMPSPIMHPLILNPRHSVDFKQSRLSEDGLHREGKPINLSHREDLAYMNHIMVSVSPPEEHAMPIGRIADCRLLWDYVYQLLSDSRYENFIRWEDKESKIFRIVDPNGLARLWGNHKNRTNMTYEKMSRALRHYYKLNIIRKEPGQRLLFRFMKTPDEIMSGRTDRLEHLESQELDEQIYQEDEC
Chain of ETV1 (P50549 whole entry): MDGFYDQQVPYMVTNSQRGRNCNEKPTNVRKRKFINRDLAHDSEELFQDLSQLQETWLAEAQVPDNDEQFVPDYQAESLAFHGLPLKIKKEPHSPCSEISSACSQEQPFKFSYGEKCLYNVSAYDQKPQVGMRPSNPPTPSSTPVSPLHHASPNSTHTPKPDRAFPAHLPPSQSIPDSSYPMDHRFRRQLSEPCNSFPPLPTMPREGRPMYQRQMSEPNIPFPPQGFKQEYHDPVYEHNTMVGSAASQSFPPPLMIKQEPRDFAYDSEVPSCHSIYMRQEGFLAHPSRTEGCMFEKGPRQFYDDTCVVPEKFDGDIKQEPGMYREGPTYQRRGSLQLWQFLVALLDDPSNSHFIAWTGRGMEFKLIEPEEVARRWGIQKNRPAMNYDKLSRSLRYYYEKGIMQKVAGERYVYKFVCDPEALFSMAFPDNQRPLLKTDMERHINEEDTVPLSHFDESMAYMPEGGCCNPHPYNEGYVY
Chain of ELF4 (Q99607 whole entry): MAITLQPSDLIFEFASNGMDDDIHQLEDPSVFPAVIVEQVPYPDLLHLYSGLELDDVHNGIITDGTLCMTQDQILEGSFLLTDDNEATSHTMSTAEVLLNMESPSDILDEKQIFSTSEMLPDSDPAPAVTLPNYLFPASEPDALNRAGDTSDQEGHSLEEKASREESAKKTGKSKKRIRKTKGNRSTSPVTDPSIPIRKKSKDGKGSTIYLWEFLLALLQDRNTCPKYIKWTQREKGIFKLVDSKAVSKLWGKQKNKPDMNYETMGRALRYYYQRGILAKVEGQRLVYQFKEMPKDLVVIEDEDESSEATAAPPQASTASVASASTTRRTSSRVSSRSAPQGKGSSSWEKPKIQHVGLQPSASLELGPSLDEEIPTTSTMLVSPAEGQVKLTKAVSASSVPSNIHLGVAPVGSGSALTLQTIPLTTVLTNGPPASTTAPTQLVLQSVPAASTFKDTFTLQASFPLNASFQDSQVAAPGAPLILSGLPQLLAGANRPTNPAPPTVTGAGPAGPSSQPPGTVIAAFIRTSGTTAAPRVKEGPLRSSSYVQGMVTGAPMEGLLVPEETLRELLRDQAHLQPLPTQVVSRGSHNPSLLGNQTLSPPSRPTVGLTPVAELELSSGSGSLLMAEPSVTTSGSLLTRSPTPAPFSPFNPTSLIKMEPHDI

Sequence: ATCTCA
- binding signal [1]: 1.16 fold enrichment (6-mer frequency, TF over GST control)
- binding signal [2]: 1.18 fold enrichment (6-mer frequency, TF over GST control)
- binding signal [3]: 1.19 fold enrichment (6-mer frequency, TF over GST control)
- binding signal [4]: 1.14 fold enrichment (6-mer frequency, TF over GST control)
- binding signal [5]: 1.18 fold enrichment (6-mer frequency, TF over GST control)
- binding signal [6]: 1.14 fold enrichment (6-mer frequency, TF over GST control)
- binding signal [7]: 1.23 fold enrichment (6-mer frequency, TF over GST control)
- binding signal [8]: 1.22 fold enrichment (6-mer frequency, TF over GST control)
- binding signal [9]: 1.51 fold enrichment (6-mer frequency, TF over GST control)
- binding signal [10]: 1.16 fold enrichment (6-mer frequency, TF over GST control)
- binding signal [11]: 1.07 fold enrichment (6-mer frequency, TF over GST control)
- binding signal [12]: 1.13 fold enrichment (6-mer frequency, TF over GST control)
- binding signal [13]: 1.14 fold enrichment (6-mer frequency, TF over GST control)
- binding signal [14]: 1.07 fold enrichment (6-mer frequency, TF over GST control)
- binding signal [15]: 1.15 fold enrichment (6-mer frequency, TF over GST control)
- binding signal [16]: 1.09 fold enrichment (6-mer frequency, TF over GST control)
- binding signal [17]: 1.13 fold enrichment (6-mer frequency, TF over GST control)
- binding signal [18]: 1.11 fold enrichment (6-mer frequency, TF over GST control)
